Activity calls are given as the source filed them. How the source made its calls: active means hit-call score of the fitted dose curve at least 0.9, where 1 is the maximum; inactive means score below 0.9.
Assay: BSK_LPS_PGE2: BioMAP Diversity Plus: LPS Assay for Prostaglandin E2 (PGE2) Biomarker Activity (AID 2283082)
Conditions: primary human HUVEC with PBMC; actives raise or lower the signal
Procedure: BSK_LPS is a cell-based, multiplexed-readout assay that uses umbilical vein endothelium and peripheral blood mononuclear cells, a human vascular primary cell co-culture, with measurements taken at 24 hours after chemical dosing in a 96-well plate.BSK_LPS_PGE2 is an assay component measured in the BSK_LPS assay. It measures PGE2 antibody related to regulation of gene expression using ELISA technology.Data from the assay component BSK_LPS_PGE2 was analyzed into 1 assay endpoint. This assay endpoint, BSK_LPS_PGE2, was analyzed with bidirectional fitting relative to DMSO as the negative control and baseline of activity. Using a type of binding reporter, gain or loss-of-signal activity can be used to understand changes in the signaling as they relate to the gene PTGER2. Furthermore, this assay endpoint can be referred to as a primary readout, because this assay has produced multiple assay endpoints where this one serves a signaling function. To generalize the intended target to other relatable targets, this assay endpoint is annotated to the gpcr intended target family, where the subfamily is rhodopsin-like receptor.
The levels of cell surface (or secreted, indicated by the prefix "s") biomarker endpoints were measured by ELISA. Overt cytotoxicity to cells in confluent adherent cultures (all systems other than the BT system) was assessed by measuring total protein levels using sulforhodamine B (SRB) staining in parallel cultures at the time of biomarker measurements, indicated as SRB endpoints. For proliferation assays for adherent cell types, individual cell types are cultured at sub-confluence and relative cell numbers quantified by SRB staining at time points optimized for each system (48 h: 3C and CASM3C systems; 72 h: BT and HDF3CGF systems; 96 h: SAg system). SRB was performed by staining cells with 0.1% SRB after fixation with 10% TCA and reading wells at 560 nm.Viability and proliferation of PBMC (T cells) was quantified by Alamar Blue reduction for the SAg and BT systems. For PBMC viability (referred to as PBMC Cytotoxicity within the assay endpoint names), cells were plated (75,000/well in a 96-well plate) and then chemical samples added for 1 h before addition of activators, SEB and TSST-1 (20 ng/mL final concentration each). Cells were incubated for 90 h. Then, Alamar Blue (20 uL/well) (Invitrogen, Cat DAL1100) was added for 6 h, and the plates were read with a fluorescence microplate reader at 546/580 nm (excitation/emission). For PBMC proliferation, cells were plated and activated as above but incubated for only 16 h prior to addition of Alamar Blue. Plates were read after 6 h.

Structure (SMILES)	outcome	AC50
Cn1c(=O)c2c(ncn2C)n(C)c1=O	inactive	–
CNCc1ccc(NC(=O)c2c[nH]c3c2C(=O)CCC3)cc1	inactive	–
O=c1n(CC2CO2)c(=O)n(CC2CO2)c(=O)n1CC1CO1 (stereo not given)	inactive	–
O=C(O)c1cc(N=Nc2ccc(S(=O)(=O)Nc3ccccn3)cc2)ccc1O	inactive	–
CC(C)CCO	inactive	–
CC(=O)c1ccc2c(c1)[C@H](NC(=O)c1ccc(F)cc1)[C@@H](O)C(C)(C)O2	inactive	–
CC(C)=CCC/C(C)=C\CO	inactive	–
CCc1cc(SCc2sc(-c3ccc(C(F)(F)F)cc3)nc2CN2CCN(c3ccc(OC)cc3)CC2)ccc1OCC(=O)O	–	20 µM (active)
NC(=O)NO	inactive	–
CCOC(=O)COc1ccc2c(c1)CC(NCC(O)c1cccc(Cl)c1)CC2 (stereo not given)	–	27.6 µM (active)
Cc1ccc(C)c(O)c1	–	9.83 µM (active)
CCCCCCCCCCCCCCCO	inactive	–
CC[C@H]1CC[C@H](NCc2cc3c(cc2OC)[C@H]2C[C@H]2C(=O)N3C)[C@H](c2ccccc2)N1	inactive	–
CC(C)CCCCCCOC(=O)c1ccc(C(=O)OCCCCCCC(C)C)c(C(=O)OCCCCCCC(C)C)c1	inactive	–
CN(C)c1ccc(N=NS(=O)(=O)O)cc1	inactive	–
COC(=O)CC(=O)OC	inactive	–
Cc1[nH]cnc1C[C@H]1CCc2c(C)c3ccccc3n2C1=O	inactive	–
Clc1nc(Cl)c(Cl)c(Cl)c1Cl	–	15.1 µM (active)
CCC(C)(C)C(=O)O[C@H]1C[C@@H](C)C=C2C=C[C@H](C)[C@H](CC[C@@H]3C[C@@H](O)CC(=O)O3)[C@H]21	inactive	–
CCCC(=O)OCC	inactive	–

Structure (SMILES)	outcome	AC50
C=CC(=C)CCC=C(C)C	inactive	–
CCCCC(CC)COC(=O)c1ccc(C(=O)OCC(CC)CCCC)cc1 (stereo not given)	inactive	–
CCn1nc(Cc2ccccc2)cc1C1CCN(C[C@H]2C[C@H](N(C)[C@@H](C(=O)O)C(C)C)C[C@@H]2c2cccc(F)c2)CC1	inactive	–
CCCCCCCCCCCCc1ccccc1	inactive	–
CNS(=O)(=O)c1cc(C(=O)N2CCC(CCN3C4CCC3CC(n3c(C)nc5ccccc53)C4)(c3cccc(F)c3)CC2)c(Cl)cc1F (stereo not given)	inactive	–
C1N2CN3CN1CN(C2)C3	inactive	–
O=C1CCC(N2C(=O)c3ccccc3C2=O)C(=O)N1 (stereo not given)	inactive	–
CC(C)(O)c1coc(S(=O)(=O)NC(=O)Nc2c3c(cc4c2CCC4)CCC3)c1	inactive	–
O=c1[nH]c2ccc(S(=O)CCN3CCC(Cc4ccc(F)cc4)CC3)cc2o1 (stereo not given)	inactive	–
CC/C(=C\C(=N/O)C(N)=O)C(C)[N+](=O)[O-] (stereo not given)	inactive	–
COc1ccc2sc(C(=O)Nc3nnn[nH]3)c(OC(C)C)c2c1	–	34.1 µM (active)
CCCN(C1CCN(C(=O)C2CCNCC2)CC1)[C@@H]1CCc2ccc(OC)cc2C1	inactive	–
O=P(OC(CCl)CCl)(OC(CCl)CCl)OC(CCl)CCl	inactive	–
CCCCCCCCO	inactive	–
O=C(O)CC(O)C(=O)O (stereo not given)	inactive	–
Cc1ccc(S(=O)(=O)O)cc1C	inactive	–
CCOC(=O)CC(CC(=O)OCC)(OC(C)=O)C(=O)OCC	inactive	–
CC(C)=CCC/C(C)=C/CO	inactive	–
CC(O)CN(CCN(CC(C)O)CC(C)O)CC(C)O (stereo not given)	inactive	–
O=C(O)c1cccc(Oc2ccccc2)c1	inactive	–

From PubChem BioAssay (EPA / NIEHS)
